Experimental data published in PubChem BioAssay AID1970 (National Center for Advancing Translational Sciences (NCATS), 2009).
Results filed as inconclusive are left out. Calls of active or inactive are those of the source. The call rests on the fitted dose curve; in most records, active means well fitted inhibition curve with a large enough effect; inconclusive means small, poorly fitted or top-dose-only effect; inactive means flat fitted curve, though single readings scatter.

biological target: Dual specificity protein kinase CLK4 (Homo sapiens) (UniProt Q9HAZ1); experiment: Confirmation Assay for Inhibitors of CDC-like Kinase 4 (Kinase-Glo Assay); details: recombinant Clk4, Kinase-Glo ATP depletion luminescence; series mostly up to 47.7 µM
Sequence (Q9HAZ1 whole entry, looked up): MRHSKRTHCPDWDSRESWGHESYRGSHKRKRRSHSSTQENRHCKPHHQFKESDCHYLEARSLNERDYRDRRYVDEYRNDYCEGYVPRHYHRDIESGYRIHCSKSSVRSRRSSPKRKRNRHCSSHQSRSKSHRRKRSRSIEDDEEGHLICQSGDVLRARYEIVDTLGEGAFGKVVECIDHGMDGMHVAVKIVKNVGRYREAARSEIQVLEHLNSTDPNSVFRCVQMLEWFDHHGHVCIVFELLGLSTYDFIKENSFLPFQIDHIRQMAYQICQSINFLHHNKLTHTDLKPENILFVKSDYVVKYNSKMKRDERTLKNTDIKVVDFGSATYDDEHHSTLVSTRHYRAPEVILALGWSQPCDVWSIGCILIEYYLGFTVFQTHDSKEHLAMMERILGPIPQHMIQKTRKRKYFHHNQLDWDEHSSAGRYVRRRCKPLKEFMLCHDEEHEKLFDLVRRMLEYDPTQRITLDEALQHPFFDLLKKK
Experimental: NIH Molecular Libraries Probe Production Centers Network [MLPCN] NIH Chemical Genomics Center [NCGC] MLPCN Grant: 1R03MH084827-01 Assay Submitter (PI): Tom Misteli NCGC Assay Overview: Clk4 (Invitrogen, cat# PV3839) was assayed using ATP and the RS repeat peptide (AnaSpec cat # 61722) as substrates. Following the Clk4 reaction, the remaining ATP levels were detected using Promega Kinase-Glo technology wherein the remaining ATP from the kinase reaction is detected using Ultra-Glo luciferase and D-luciferin which generates a bioluminescence signal from the ATP.
NCGC Assay Protocol Summary: Two uL/well of substrate-buffer solution (100 uM RS peptide, 1 uM ATP, 25 mM Tris pH7.5, 10 mM MgCl2, 0.5 mM EGTA, 2.5 mM DTT, 0.01% Triton X-100 final concentration) was dispensed into 1536-well, assay plates (Greiner, solid white medium-binding plates) with Aurora Discovery BioRAPTR Flying Reagent Dispenser (FRD; Beckton-Dickenson). Using a Kalypsys pin tool equipped with a 1536-pin tool, 23 nL of compound solution was transferred to the assay plate. One uL/ well Clk4-buffer solution (25 nM Clk4, 25 mM Tris pH 7.5, 10 mM MgCl2, 0.5 mM EGTA, 2.5 mM DTT, 0.01% Triton X-100, final concentrations) was then added using the FRD yielding a total kinase reaction volume of 3 uL/ well. After 4.5 hours of room temperature incubation, 3 uL Kinase-Glo reagent was added for a final assay volume of 6 uL/ well. Luminescence was detected with the ViewLux plate reader (Perkin Elmer, Waltham, MA) after 5 min incubation using a 5 second exposure time and 2x binning.

Potency, active:
CCOC(=O)c1ccc(-c2ccc3ncnc(NCc4ncc[nH]4)c3c2)o1 582 nM
Cc1cc(CNc2ncnc3ccc(-c4ccc5c(c4)OCO5)cc23)c(C)o1 119 nM
c1nc(NCc2ccc3c(c2)OCO3)c2cc(-c3ccoc3)ccc2n1 631 nM
c1cncc(CNc2ncnc3ccc(-c4ccco4)cc23)c1 6310 nM
Cc1nc(C)c(-c2ccc3ncnc(NCc4ncc[nH]4)c3c2)s1 1840 nM
c1csc(CNc2ncnc3ccc(-c4ccoc4)cc23)c1 184 nM
Cn1ccc2cc(-c3ccc4ncnc(NCc5cccs5)c4c3)ccc21 31600 nM
CCOC(=O)c1ccc(-c2ccc3ncnc(NCc4cccs4)c3c2)o1 116 nM
c1c[nH]c(CNc2ncnc3ccc(-c4ccc5c(c4)OCO5)cc23)n1 94.7 nM
Fc1cccc(CNc2ncnc3ccc(-c4ccoc4)cc23)c1 3160 nM
c1csc(CCNc2ncnc3ccc(-c4ccc5c(c4)OCO5)cc23)c1 46.3 nM
Cc1cccc(CNc2ncnc3ccc(-c4ccoc4)cc23)c1 199 nM
Cc1ccc(CNc2ncnc3ccc(-c4ccc5c(c4)OCO5)cc23)s1 189 nM
Cc1csc(CNc2ncnc3ccc(-c4ccc5c(c4)OCO5)cc23)n1 37.7 nM
Cc1csc(CNc2ncnc3cc(-c4ccc5c(c4)OCO5)ccc23)n1 8440 nM
Cn1cnc(CCNc2ncnc3ccc(-c4ccc5c(c4)OCO5)cc23)c1 232 nM
CN(C)CCNc1ncnc2ccc(-c3ccc4c(c3)OCO4)cc12 463 nM
c1coc(CCNc2ncnc3ccc(-c4ccc5c(c4)OCO5)cc23)c1 59.8 nM
CC(C)(C)CNc1ncnc2ccc(-c3ccc4c(c3)OCO4)cc12 32.4 nM
Cc1nc(CNc2ncnc3ccc(-c4sc(C)nc4C)cc23)cs1 1640 nM
CCn1cnc(CCN(C)c2ncnc3ccc(-c4ccc5c(c4)OCO5)cc23)c1 1300 nM
c1c[nH]c(CNc2ncnc3ccc(-c4ccoc4)cc23)n1 2920 nM
Cc1ccsc1CNc1ncnc2ccc(-c3ccc4c(c3)OCO4)cc12 33.6 nM
COc1cccc(-c2ccc3ncnc(NCc4cccc(F)c4)c3c2)c1 631 nM
Cc1cccc(CNc2ncnc3ccc(-c4ccc5c(c4)OCCO5)cc23)c1 501 nM
Cc1csc(CNc2ncnc3ccc(-c4ccc5c(ccn5C)c4)cc23)c1 35500 nM
CCCN(Cc1cccs1)c1ncnc2ccc(-c3ccc4c(c3)OCO4)cc12 116 nM
Cc1nc(CNc2ncnc3ccc(-c4oc(-c5ccccc5)nc4C)cc23)cs1 2320 nM
c1cncc(CNc2ncnc3ccc(-c4ccc5c(c4)OCCO5)cc23)c1 447 nM
c1nc(NCC2CCOC2)c2cc(-c3ccc4c(c3)OCO4)ccc2n1 (stereo not given) 58.2 nM
Cc1ccc(CNc2ncnc3ccc(-c4ccoc4C)cc23)o1 368 nM
Cc1csc(CNc2ncnc3ccc(-c4ccoc4)cc23)c1 355 nM
Fc1cccc(CNc2ncnc3ccc(-c4cccc(Cl)c4)cc23)c1 7080 nM
c1nc(NCc2ccoc2)c2cc(-c3ccc4c(c3)OCO4)ccc2n1 37.7 nM
c1cncc(CNc2ncnc3ccc(-c4ccc5c(c4)OCO5)cc23)c1 100 nM
Clc1ccccc1-c1ccc2ncnc(NCc3cccs3)c2c1 7940 nM
CCOC(=O)c1ccoc1-c1ccc2ncnc(NCc3ccc(C)o3)c2c1 5820 nM
c1nc(OCc2cnc[nH]2)c2cc(-c3ccc4c(c3)OCO4)ccc2n1 6540 nM
Cn1cncc1CNc1ncnc2ccc(-c3ccc4c(c3)OCO4)cc12 75.2 nM
Fc1cccc(CNc2ncnc3ccc(-c4cccnc4)cc23)c1 3980 nM
